Data: PubChem BioAssay AID1069 (NMMLSC, 2008)
Calls of active or inactive are those of the source.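 How the source made its calls: active means high combined rank on largest and smallest cell-count-weighted shift across three tests, rank score above 45, floors 50 and 25 (some results past the limit were not filed as active); inactive means the rest.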

Assay: LNCaP granularity increase inducers, single-point recheck – cell-based, side scatter shift, flow cytometry, confirmation (AID 1069);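 further: LNCaP human prostate cancer cells in low-serum medium with charcoal-stripped FBS; percent of cells with raised granularity gated so DMSO controls show 10%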
Settings: LNCaP differentiation, 4 d, stronger effect = higher value

SMILES | side scatter shift (at 100 µM) | side scatter shift (side scatter shift, at 10 µM)
Cc1cccc(OCCn2c(=O)n(C)c3ccccc32)c1 | 26.7% (inactive) | 4.5%
Cc1cc(=O)c2ccccc2[nH]1 | 11.2% (inactive) | 2.3%
CCN1CCCC1CNC(=O)c1cc2c(-c3cccc(OC)c3)nn(C)c2s1 (configuration not stated) | 40% (inactive) | 12.8%
CCN1CCN(CCNC(=O)C2CCN(Cc3nc(-c4ccc(Cl)cc4)oc3C)CC2)CC1 | 44.7% (active) | 28.8%
COc1ccc(OC)c(N=Cc2c(O)[nH]c3ccccc23)c1 | 7.2% (inactive) | 6.1%
CN(CCNC(=O)C1CC(=O)N(c2ccc(F)c(Cl)c2)C1)Cc1ccccc1 (configuration not stated) | 62% (active) | 3.65%
CN(CC(O)COc1ccc(OCC(O)CN(C)C2CCCCC2)cc1)C1CCCCC1 (configuration not stated) | 49.4% (active) | 8.9%
COc1ccc(-c2ccc(-c3nnn(CC(C)=O)n3)cc2)cc1 | 11.7% (inactive) | 2.95%
CN1CCN(c2oc(COc3ccc(-c4ccccc4)cc3)nc2C#N)CC1 | 40% (inactive) | 10.8%
O=C(CN1CCC(n2nnc3cc(F)ccc32)CC1)Nc1ccc2c(c1)CCC2 | 6.2% (inactive) | 1.9%
COc1cc2c(C(=O)NCCCN3CCN(c4cccc(Cl)c4)CC3)cn(C)c(=O)c2cc1OC | 53.3% (inactive) | 15.4%
N#CC1=C(N)OC2=C(C(=O)CCC2)C1c1ccc(OC(=O)N2CCOCC2)cc1 (configuration not stated) | 7.8% (inactive) | 2.45%
CC1(C)CC(=O)c2cc(OCC(=O)NCCCN3CCN(c4ccc(F)cc4)CC3)ccc2O1 | 5.9% (inactive) | 15.1%
Cc1cc(=O)n2nc(N3CCCC3C(=O)NCc3ccccn3)sc2n1 (configuration not stated) | 4% (inactive) | 7.1%
Cc1nn(Cc2ccc(F)cc2)c(C)c1NC(=O)c1cc(-c2ccc3c(c2)OCO3)on1 | 4.8% (inactive) | 1.1%
Cc1cc(NC(=O)CSc2nnc(Cn3c(=O)sc4ccccc43)n2-c2ccccc2C)no1 | 26.5% (inactive) | 8.25%
CCOC(=O)N1CCN(C(=O)CCc2c(C)nc3c(c(C)nn3-c3ccc(C)c(C)c3)c2C)CC1 | 0% (inactive) | 6.6%
COC(=O)c1ccccc1NC(=O)CN1CCC(n2nnc3cc(F)ccc32)CC1 | 25.9% (inactive) | 6.9%
Cc1oc(-c2ccc(Cl)cc2)nc1CN1CCCC(C(=O)N2CCN(C(=O)c3ccco3)CC2)C1 (configuration not stated) | 42.1% (inactive) | 3.65%
CCc1ncc(C(O)c2cccc(OC)c2OC)n1C (configuration not stated) | 1.4% (inactive) | 5.25%
CCOc1ccc(C(=O)Nc2ccc(Cl)cn2)cc1Cl | 22% (inactive) | 2.75%

SMILES | side scatter shift (at 100 µM) | side scatter shift (side scatter shift, at 10 µM)
CCc1ccc(-c2nc(CN3CCCC(C(=O)O)C3)c(C)o2)cc1 (configuration not stated) | 12.4% (inactive) | 9%
CC(C)CCNC(=O)C1CCN(c2nc3ccccc3o2)CC1 | 28.8% (inactive) | 7.65%
Cc1ccc(Nc2cc(=O)n(C3CCCCC3)c(=O)[nH]2)cc1C | 0% (inactive) | 10.6%
COc1ccccc1N1CCN(Cc2cc(Br)c(O)c3ncccc23)CC1 | 35.3% (inactive) | 17.4%
CCC(C(=O)Nc1ccccc1OC)n1c(C(=O)OC)cc2ccsc21 (configuration not stated) | 12.2% (inactive) | 2.5%
COc1ccc(CCNC(=O)C2CCCN(Cc3nc(-c4cccc(Cl)c4)oc3C)C2)cc1OC (configuration not stated) | 28.6% (inactive) | 3.85%
CCc1ccc(-c2nc(CN3CCC(C(=O)NCc4ccc(F)cc4)CC3)c(C)o2)cc1 | 0% (inactive) | 17.9%
CN(C)c1ccc(CNC2CC(C)(C)NC(C)(C)C2)cc1 | 49.2% (active) | 10.6%
O=C(NCCCN1CCN(c2cccc(Cl)c2)CC1)C1CCC(=O)N1Cc1ccccc1Cl (configuration not stated) | 33.3% (inactive) | 11.4%
CCc1nn(C(C)C(=O)N2CCc3ccccc3C2)c(=O)c2cc3occc3n12 (configuration not stated) | 5.5% (inactive) | 2.8%
CCN(CCNC(=O)C1CCN(Cc2nc(-c3cccc(Cl)c3)oc2C)CC1)c1ccccc1 | 66.7% (inactive) | 31.2%
CCN(CC)CCCNc1oc(-c2cccc(Cl)c2)nc1C#N | 21.9% (inactive) | 32.5%
CN1C(=O)c2ccc(S(=O)(=O)c3ccc(C(=O)O)cc3)cc2C1=O | 7.2% (inactive) | 5.75%
CCOC(=O)N1CCC(NC(=O)c2cc3c(-c4ccccc4F)nn(C)c3s2)CC1 | 3.3% (inactive) | 3.9%
Cn1c(C(=O)NCCCN2CCN(c3ccccc3F)CC2)cc2c(=O)[nH]c3ccccc3c21 | 33.3% (inactive) | 11.1%
O=C(COc1ccc(S(=O)(=O)N2CCCC2)cc1Cl)NC1CC1 | 3.1% (inactive) | 1.25%
Cc1ccccc1-c1nc(CN2CCC(C(=O)N3CCN(c4ccccn4)CC3)CC2)c(C)o1 | 24.7% (inactive) | 12.9%
CCOC(=O)c1ccccc1NC(=O)Cn1c(-c2nonc2N)nc2ccccc21 | 30.6% (active) | 27.1%
CC1(C)CC(=O)c2cc(OCC(=O)NCCCN3CCN(c4ccccc4F)CC3)ccc2O1 | 27.3% (inactive) | 6.5%
CCN(CC)CCCNC(=O)c1cc2c(-c3ccc(Cl)cc3)nn(C)c2s1 | 61.5% (active) | 81.5%
COc1ccc(-c2noc(-c3cc(Cl)ccc3Cl)n2)cc1OC | 49.4% (inactive) | 7.6%

SMILES | side scatter shift (at 100 µM) | side scatter shift (side scatter shift, at 10 µM)
CC1CCCCN1CCNC(=O)c1ccc2c(=O)n(CCc3ccccc3)c(=O)[nH]c2c1 (configuration not stated) | 59.5% (active) | 18.2%
O=C(Cn1c(=O)[nH]c2ccsc2c1=O)NC1CCCCCC1 | 2.5% (inactive) | 5.85%
O=C(CCn1c(=O)oc2ccccc21)NCCCN1CCN(c2ccc(F)cc2)CC1 | 25.4% (inactive) | 4.25%
C=CCn1cc(C(=O)N2CCN(C)CC2)c(=O)c2cc(S(=O)(=O)N3CCCC3)ccc21 | 8.9% (inactive) | 1.6%
O=C(NCCCN1CCN(c2ccccc2F)CC1)C1CCC(=O)N1C1CCCC1 (configuration not stated) | 5% (inactive) | 2.35%
Cc1ccc(Oc2ccc(S(=O)(=O)N3CCOCC3)cc2C(N)=O)c(-n2nc3ccccc3n2)c1 | 20% (inactive) | 21.3%
CCOC(=O)N1CCC(NC(=O)c2cc3c(-c4ccc(OC)c(OC)c4)nn(C)c3s2)CC1 | 16.6% (inactive) | 3.9%
O=C(Nc1cccc(Cl)c1)N1CCN(Cc2ccccc2)CC1 | 7.1% (inactive) | 10.2%
CCCS(=O)(=O)N1CCCC(C(=O)NCCCN2CCN(c3cccc(Cl)c3)CC2)C1 (configuration not stated) | 17% (inactive) | 6.55%
Cc1ccccc1-c1nc(CN2CCCC(C(=O)NCCCN3CCOCC3)C2)c(C)o1 (configuration not stated) | 72.4% (active) | 12.8%
Cc1oc(-c2ccc(Cl)cc2)nc1CN1CCCC(C(=O)NCc2cccnc2)C1 (configuration not stated) | 25% (inactive) | 7.2%
O=C(CCN1C(=O)COc2ccccc21)NCCCN1CCN(c2ccc(F)cc2)CC1 | 45.3% (inactive) | 7.5%
Nc1ccccc1NC(=O)c1ccccc1N | 5.9% (inactive) | 2.1%
COc1ccccc1N1CCN(c2nc3ccccc3nc2C(C#N)C(=O)OC(C)C)CC1 (configuration not stated) | 78.2% (active) | 21.1%
Cc1cc(=O)oc(C)c1C(=O)NCCCN1CCN(c2ccccc2F)CC1 | 32.8% (inactive) | 2.1%
COc1ccc2c(c1OC)C(=O)N(C(C)C(=O)O)C2=O (configuration not stated) | 17.9% (inactive) | 5.3%
Cc1ccccc1OCc1nc(-c2ccc(NC(=O)c3ccc4c(c3)OCO4)cc2)no1 | 32.3% (inactive) | 4.6%
Cc1nc(NCCNC(=O)c2ccco2)c2c(C)c(C)sc2n1 | 24.1% (inactive) | 4.2%
CCN(CC)CCCNC(=O)c1cc(-c2cccc(Cl)c2)on1 | 4.1% (inactive) | 4.25%
CCCCn1c2c(c3ccccc31)CCc1nonc1-2 | 20.1% (inactive) | 2.8%
O=C(c1ccc2c(c1)OCCO2)N1CCCCC1 | 7.7% (inactive) | 8.05%

SMILES | side scatter shift (at 100 µM) | side scatter shift (side scatter shift, at 10 µM)
CC(C)(C)c1ccc(C(O)CCCN2CCC(C(O)(c3ccccc3)c3ccccc3)CC2)cc1 (configuration not stated) | 16.7% (inactive) | 14.8%
Cc1ccc(NC(=O)N2CCCN(Cc3ccc(F)cc3)C2)cc1C | 15.4% (inactive) | 28.2%
COc1ccc(-c2cc(-c3ccc(F)cc3)nc(N3CCN(C)CC3)n2)cc1 | 33.3% (inactive) | 14.8%
COc1ccc(/C=N/c2nc3ccccc3n2C)cc1OC | 10% (inactive) | 6.6%
CCCCOC(=O)Nc1cc(C(=O)OC)ccc1C(=O)OC | 21% (inactive) | 1.25%
CCOC(=O)c1c(-c2ccc(C)o2)csc1NC(=O)CN1CCN(CC)CC1 | 22.2% (inactive) | 8.3%
Nc1ccc(-n2ccnc2)cc1 | 37.6% (inactive) | 7.5%
CCCS(=O)(=O)N1CCCC(C(=O)NCCCN2CCN(c3ccc(F)cc3)CC2)C1 (configuration not stated) | 8.2% (inactive) | 12.3%
CCc1nnc(NC(=O)CSc2nc3ccccc3s2)s1 | 5.7% (inactive) | 5%
COc1ccc(Cc2n[nH]c(=O)c3ccccc23)cc1OC | 5.3% (inactive) | 5.7%
COc1ccc(OC)c(CNC(=O)CCNC(=O)Cn2ccc3ccccc3c2=O)c1 | 12.7% (inactive) | 7.3%
CCOc1ccc2ccccc2c1C(=O)N1CCN(c2ccccc2)CC1 | 21.1% (inactive) | 1.7%
O=C(Cn1cnc2ccccc2c1=O)NCCC(=O)N1CCN(c2ccccc2)CC1 | 17.1% (inactive) | 4%
Cc1cccc(N2CCN(C(=O)CCNC(=O)Cn3ccc4ccccc4c3=O)CC2)c1C | 0% (inactive) | 2%
CCC(=O)N(Cc1ccco1)c1nc(-c2cc(OC)ccc2OC)cs1 | 13.2% (inactive) | 9.2%
Cn1nc(-c2ccc(Cl)cc2)c2cc(C(=O)NCCN3CCOCC3)sc21 | 30% (inactive) | 5.2%
Cc1ccccc1-c1nc(CN2CCC(C(=O)NCc3ccco3)CC2)c(C)o1 | 41.1% (inactive) | 3.2%
COc1ccccc1N1CCN(C(=O)CCn2c(=O)[nH]c3ccsc3c2=O)CC1 | 19.4% (inactive) | 1.7%
